Tb PYK inh – T. brucei pyruvate kinase inhibition | AID 624173 | actives 0.12% (n = 410,000) | TbPYK enzyme, Kinase-Glo Plus ATP luminescence, 45 min | Potency, µM (highest dose often 76.8 µM), for inactives: top-dose activity, negative = inhibition, hits mostly inhibitors | Q57TT1; further: potency means the concentration at half of the fitted maximal effect; on the % scale 0 is the no-effect control and ±100 the full control effect; nearly all actives have a fitted effect of over 50% in size
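Assay buffer: 50 mM TEA pH 7.2, 100 mM KCl, 10 mM MgCl2, 0.05% BSA, 0.01% Tween-20. Pyruvate kinase from T. brucei plus substrate met compound, then ADP (130 uM final). Luminescence was read post 45 min RT.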
LmPK inhibitor – LmPK (Leishmania mexicana) enzyme inhibition; Q27686; purified LmPK, Kinase-Glo ATP luminescence, 1 h; Potency, µM (series often up to 57.5 µM), without a hit: at the top dose activity change, negative = inhibition, hits mostly inhibitors; actives 0.37% (n = 290,000); AID 1721; further: potency means the concentration at half of the fitted maximal effect; on the % scale 0 is the no-effect control and ±100 the full control effect
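ATP generated from ADP (0.1 mM) and PEP (0.5 mM) by 0.1 nM LmPK over 1 h at room temperature (pH 7.2 imidazole buffer) was detected by coupled luciferase luminescence. Values were normalized to uninhibited and no-enzyme wells.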
Giardia FBPA inh – blocks Giardia fructose-bisphosphate aldolase activity | purified Giardia FBPA | Potency, µM (highest dose often 59.6 µM), for inactives: at the highest dose activity, negative = inhibition, most hits filed as inhibitors | actives 0.71% (n = 290,000) | AID 2451 | A8B2U2; further: potency means the concentration at half of the fitted maximal effect; on the % scale 0 is the no-effect control and ±100 the full control effect; nearly all actives have a fitted effect of over 55% in size
Target sequence (A8B2U2 whole entry, looked up): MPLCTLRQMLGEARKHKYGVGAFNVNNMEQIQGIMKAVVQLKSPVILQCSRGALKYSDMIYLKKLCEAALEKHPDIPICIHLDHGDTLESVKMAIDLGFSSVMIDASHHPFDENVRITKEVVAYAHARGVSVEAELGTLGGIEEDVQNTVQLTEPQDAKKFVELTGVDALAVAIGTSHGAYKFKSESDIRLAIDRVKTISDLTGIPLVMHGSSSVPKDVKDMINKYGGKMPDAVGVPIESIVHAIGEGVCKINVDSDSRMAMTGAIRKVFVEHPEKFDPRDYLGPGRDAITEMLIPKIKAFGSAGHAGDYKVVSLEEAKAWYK
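Giardia FBPA (40 nM reagent) was preincubated 10 min at RT with compound (up to 57.5 uM final), then substrate plus GAPDH/TPI/NAD/arsenate coupling system with diaphorase/resazurin was added; resorufin fluorescence (525/598 nm) was read after 20 min.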
Sm TGR inh – blocks Schistosoma mansoni thioredoxin glutathione reductase; Q962Y6; purified TGR, DTNB reduction, TNB absorbance 405 nm; Potency, µM (top dose mostly 114 µM), for the others: at the top dose activity change, negative = inhibition, hits mostly inhibitors; actives 3% (n = 360,000); AID 485364; further: potency means the concentration at half of the fitted maximal effect; on the % scale 0 is the no-effect control and ±100 the full control effect; nearly all actives have a fitted effect of over 60% in size
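Kinetic colorimetric format: TGR-catalysed, NADPH-driven DTNB reduction monitored via TNB absorbance. Enzyme dispensed at 20 nM; compound exposure 15 min at room temperature before reaction start.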
Shiga toxin inh – Shiga toxin inhibition; Vero cells, Shiga toxin protein synthesis inhibition reporter; inhibition, % at 38.7 µM; actives 9.2% (n = 290,000); AID 2315; in the data active means inhibition mostly above about 28%, no sharp cut-off; inactive means mostly below about 43%; further: 0% is about no effect
CHX counter – counter-screen hit for Shiga toxin inhibitors, cycloheximide. cell reporter, cycloheximide protein synthesis inhibition counterscreen. max response, %. actives 12% (n = 300,000). AID 2314; in the data active means max response mostly above about 13%, no sharp cut-off; inactive means mostly below about 14%; further: read at 38.3 µM for the half of the compounds with a filed dose; 0% is about no effect
Active calls of the source: *; ? = inconclusive; / = not tested or not shown; + = active, no number. The entries come from a sample that favours hits as a whole. Unless noted, the call rests on the fitted dose curve; in most records, active means well fitted curve in the direction sought with a large enough effect; inconclusive means small, poorly fitted or top-dose-only effect, or another doubt; inactive means no such curve, though single readings can be large; an effect the other way counts as inactive or inconclusive.

SMILES | Tb PYK inh | LmPK inhibitor | Giardia FBPA inh | Sm TGR inh | Shiga toxin inh | CHX counter
O=C(CN1C(=O)COc2ccc(S(=O)(=O)N3CCCC3)cc21)N1CCN(c2ccc(Cl)cc2)CC1 | 6% | / | / | 1% | / | /
COC(=O)N1CCC2(CCN(Cc3nccs3)CC2)CC1 | 0% | / | 3% | / | / | /
Cc1cc(Nc2ccccc2)nn1C(=O)c1ccc(Cl)cc1 | -3% | 12% | -1% | 21% | 156* | 49*
CCCCNC(=O)c1cc2cccc([N+](=O)[O-])c2[nH]1 | -5% | -1% | -23% | 1% | 12 | 22*
O=C(CSc1nnc([C@@H]2CCCN2)o1)c1ccc(Cl)cc1 | -2% | 0% | -8% | -26% | 102* | 22*
CCN(CC)CCN(C(=O)C1=COCCO1)c1nc2ccc(C)cc2s1 | 4% | -11% | / | -11% | 35* | 18*
S=C1NC2(CCS1)Oc1ccccc1C1CC(c3ccccc3)=NN12 (configuration not stated) | / | 2% | -4% | 5% | 70* | 33*
CCn1c2ccccc2c2cc(/C=N/NC(=O)c3cc(O)cc(O)c3)ccc21 | 0% | 9% | -24% | 10% | 6 | 4
CN(C)c1ccc(NC(=S)c2ccccn2)cc1 | ? | 4.5µM* | ? | -16% | -14 | -4
CCOc1ccc(CNC(=O)c2cccc(NC(=O)C3=C(C)OCCS3)c2)cc1 | 0% | -7% | / | 5% | 8 | 17*
CC1(C)Cc2c(C#N)c(NCc3ccco3)nc(-c3ccco3)c2CO1 | -17% | 11% | -26% | 7.9µM* | -14 | 6
COc1ccc(C2CCCN2CC(O)COc2ccccc2C(C)C)cc1 (configuration not stated) | -5% | 0% | 3% | 6% | -6 | -1
CC(=O)OCC1=C(C(=O)O)N2C(=O)C(NC(=O)CSc3ccncc3)[C@@H]2SC1 (some centres not stated) | / | / | -25% | / | / | /
COc1cnn(-c2ccc(C)cc2)c(=O)c1Cl | -13% | -3% | 1% | 5% | 79* | 52*
COc1cc(/C=N/NC(=O)c2ccccn2)ccc1OC(=O)c1ccccc1Br | -4% | -1% | 3% | 4% | 71* | 43*
OC(C#CCN1CCOCC1)(c1ccccc1)C1CC1 (configuration not stated) | -1% | 0% | 0% | 50µM* | -14 | -4
O=C(CSc1cn(CC(=O)N2CCCC2)c2ccccc12)Nc1ccccc1C(F)(F)F | -13% | / | / | -8% | / | /
COc1cc(CNCCc2ccccc2)ccc1OCc1ccc(Cl)nc1 | ? | -5% | 2% | -7% | 35 | 9
Cc1ccc(S(=O)(=O)CCC(=O)Nc2ccc(Br)cc2)cc1 | -3% | 6% | -8% | 13% | -20 | -5
CC(C1CC2CCC1C2)N1CC(O)=C(c2nc3ccccc3[nH]2)C1=N (configuration not stated) | 4% | 1% | -4% | 0% | 12 | 17
CCc1ccc(N2CC(C(=O)OCC(=O)N(CC)c3c(N)n(Cc4ccccc4)c(=O)[nH]c3=O)CC2=O)cc1 (configuration not stated) | 2% | / | / | / | / | /
O=C(OCC(=O)N1CCc2ccccc21)c1cccnc1 | 5% | -12% | 0% | -15% | 45* | 33*
CCOc1ccccc1NC(=O)Nc1ccccn1 | -3% | 1% | 0% | 1% | -19 | 4
CCN(CC(=O)NCc1cccs1)C(=O)c1ccc(-c2ccc(F)cc2)o1 | -1% | / | / | / | / | /
C/C(=N\Nc1ccccn1)c1ccc(C#N)cc1 | -1% | 2% | -7% | -15% | 43* | 25*
Cn1c(CC(=O)Nc2ccc(F)cc2)nnc1SCC(=O)Nc1nncs1 | -1% | 2% | -18% | 1% | -7 | -1
CC(NC(=O)COC(=O)CCc1ccc(S(=O)(=O)N2CCOCC2)cc1)C1CC2CCC1C2 (configuration not stated) | -18% | -2% | 0% | 6% | -15 | 36*
CCOc1c(OC(C)=O)ccc(/C=C/c2ccc3cccc(OC(C)=O)c3n2)c1[N+](=O)[O-] | -20% | 0% | / | -23% | + | 43*
Cc1ccccc1-n1cc(-c2ccc(Br)cc2)nc1SCC(N)=O | 3% | -4% | -7% | 4% | 1 | 0
CC(C)NC(=O)c1ccc(CSc2nc3ccncc3n2Cc2cccc(F)c2)cc1 | 2% | / | / | 5% | / | /
